Test systems include NCI-H23 lung; NCI-H226 lung; NCI-H322M lung; HOP-62 NSCLC; NCI-H460 lung; NCI-H522 lung; A549/ATCC NSCLC; 786-0 renal; COLO 205 colon; DU-145 prostate; K-562 leukemia; MALME-3M melanoma; MDA-MB-231 breast; RXF 393 renal; SF-268 CNS; SF-295 CNS; SF-539 CNS; UACC-257 melanoma; M14 melanoma; HOP-92 NSCLC.
Holding throughout (assay): NCI-60 one-dose screen, 48 h (100 = growth as untreated, 0 = no growth, -100 = all killed)
Holding throughout (conditions): 10 µM unless noted

Molecules are shown by their SMILES. The panel holds about 83,000 compounds, 20% with a hit somewhere; the sample as a whole holds those more often.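 96-well plates, one dose, 48 hours. Percent growth reported; active if below 10.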 Unmarked numbers belong to inactive results. Active and inactive are the calls of the source.

In the case of `COc1ccc(/C=C/C(=O)c2ccc(Nc3nc(Nc4ccc(F)cc4)nc(Nc4ccc(Cl)cc4)n3)cc2)cc1`, the growth with NCI-H23 lung was 93.3%; with NCI-H226 lung, 122%; in the experiment on NCI-H322M lung, 152%; in the experiment with HOP-62 NSCLC it was 112%; in the experiment with NCI-H460 lung, 94.2%; in the experiment with NCI-H522 lung it was 61.9%. Further, the growth in the experiment on A549/ATCC NSCLC was 90.5%; in the experiment on 786-0 renal, 92.6%; in the experiment on COLO 205 colon, 96%; in the experiment with DU-145 prostate it was 104%; in the experiment on K-562 leukemia, 85.4%; in the experiment with MALME-3M melanoma it was 164%. The growth in the experiment on MDA-MB-231 breast is 95.3%; in the experiment with RXF 393 renal, 1.27% (active); in the experiment with SF-268 CNS, 100%; in the experiment on SF-295 CNS, 81.8%; in the experiment with SF-539 CNS, 109%; in the experiment on UACC-257 melanoma, 107%. Moreover, the growth in the experiment on M14 melanoma is 95.2%.
Regarding `O=C(/C=C/C12c3ccccc3C(c3ccccc31)C1C(=O)NC(=O)C12)c1ccccn1` (configuration not stated), the growth was -8.66% (active) in the experiment with NCI-H23 lung; 48.5% in the experiment with NCI-H226 lung; -4.26% (active) in the experiment with NCI-H322M lung; -22.7% (active) with HOP-62 NSCLC; -18.5% (active) in the experiment on NCI-H460 lung; -12.4% (active) with HOP-92 NSCLC. In addition, the growth was 7.45% (active) in the experiment on NCI-H522 lung; 6.07% (active) in the experiment on A549/ATCC NSCLC; 1.59% (active) with 786-0 renal; 15.3% in the experiment with DU-145 prostate; 8.81% (active) in the experiment on K-562 leukemia; 19.1% in the experiment with MALME-3M melanoma. Also, the growth was 16.4% in the experiment on MDA-MB-231 breast; -46.3% (active) with RXF 393 renal; 24.1% with SF-268 CNS; 16% in the experiment with SF-295 CNS; -7.59% (active) in the experiment with SF-539 CNS; 33.8% with UACC-257 melanoma. In addition, in the experiment on M14 melanoma, the growth was -15.4% (active).
In the case of `c1ccc(CNc2ccc3nc(CCC4CCCCC4)[nH]c3c2)cc1`, the growth in the experiment with NCI-H23 lung was 68.2%; with NCI-H226 lung it was 71.4%; with NCI-H322M lung it was 86.7%; with HOP-62 NSCLC, 80.1%; with NCI-H460 lung, 78.1%; in the experiment with NCI-H522 lung, 58.3%. Moreover, the growth was 72.5% in the experiment with A549/ATCC NSCLC; 62.2% in the experiment on 786-0 renal; 1.16% (active) with COLO 205 colon; 80.1% in the experiment on DU-145 prostate; 14.6% with K-562 leukemia; 58.3% in the experiment on MALME-3M melanoma. The growth in the experiment with MDA-MB-231 breast is 77.7%; in the experiment with RXF 393 renal it was 66.5%; with SF-268 CNS, 79.8%; with SF-295 CNS, 81%; in the experiment on SF-539 CNS it was 82.1%; in the experiment on UACC-257 melanoma it was 74.2%. In addition, the growth in the experiment on M14 melanoma is 76.2%.
Turning to `N=C(N)c1ccc(-c2ccc(-c3ccc(F)cc3)s2)s1`, the growth in the experiment with NCI-H23 lung was -62.6% (active); in the experiment on NCI-H226 lung it was 90.4%; in the experiment with NCI-H322M lung, -29.7% (active); in the experiment with HOP-62 NSCLC, 57%; in the experiment on NCI-H460 lung, -64.9% (active); with HOP-92 NSCLC it was 28.5%. Besides, the growth in the experiment with NCI-H522 lung is -72% (active); in the experiment with A549/ATCC NSCLC it was -65.8% (active); with 786-0 renal, -57.5% (active); with DU-145 prostate, -86.3% (active); in the experiment on K-562 leukemia it was -61.4% (active); with MALME-3M melanoma it was 76.9%. Further, the growth was -54.4% (active) in the experiment on MDA-MB-231 breast; -69.1% (active) in the experiment with RXF 393 renal; -19.5% (active) in the experiment on SF-268 CNS; -76.4% (active) with SF-295 CNS; -29% (active) in the experiment on SF-539 CNS; -50.2% (active) in the experiment on UACC-257 melanoma. Also, the growth with M14 melanoma was -45.5% (active).
Take `CCOC(=O)c1c(C)nn(CC(O)c2ccccc2)c1NC(=O)Nc1cccc(F)c1` (configuration not stated): the growth in the experiment with NCI-H23 lung was 97%; in the experiment on NCI-H226 lung it was 85.4%; in the experiment with NCI-H322M lung it was 88.8%; in the experiment on HOP-62 NSCLC, 91.2%; in the experiment with NCI-H460 lung, 93.6%; in the experiment on NCI-H522 lung, 81.8%. In addition, the growth in the experiment with A549/ATCC NSCLC was 87%; with 786-0 renal it was 88.7%; in the experiment on COLO 205 colon, 102%; in the experiment with DU-145 prostate, 94.3%; with K-562 leukemia, 88.5%; in the experiment with MALME-3M melanoma, 101%. Besides, the growth with MDA-MB-231 breast is 93%; with RXF 393 renal, 85.2%; in the experiment on SF-268 CNS, 83.7%; with SF-295 CNS, 78.9%; in the experiment on SF-539 CNS, 98.8%; in the experiment on UACC-257 melanoma it was 91%. In addition, the growth with M14 melanoma was 96.2%.
For `Cn1ncc2ccc(-c3nc(-c4ccccc4)[nH]c3-c3n[nH]c(=O)n3C3CC3)cc21`, the growth in the experiment with NCI-H23 lung was 93.7%; with NCI-H226 lung, 97.7%; in the experiment with NCI-H322M lung it was 111%; in the experiment with HOP-62 NSCLC, 95.1%; in the experiment on NCI-H460 lung, 99.4%; in the experiment on HOP-92 NSCLC, 61.3%. Moreover, the growth in the experiment with NCI-H522 lung is 81.5%; in the experiment on A549/ATCC NSCLC it was 93.7%; in the experiment with 786-0 renal, 88.8%; in the experiment with DU-145 prostate it was 106%; in the experiment with K-562 leukemia, 101%; with MALME-3M melanoma, 95.6%. The growth was 98% with MDA-MB-231 breast; 106% in the experiment on RXF 393 renal; 102% in the experiment on SF-268 CNS; 101% in the experiment with SF-295 CNS; 97.6% in the experiment on SF-539 CNS; 94.9% in the experiment with UACC-257 melanoma. Moreover, the growth in the experiment on M14 melanoma is 88.4%.
For the molecule `CCCCC(=O)Nc1ncc(Cc2ccccc2Cl)s1`, the growth was 69.4% in the experiment on NCI-H23 lung; 63.4% with NCI-H226 lung; 86.8% with NCI-H322M lung; 42.7% in the experiment on HOP-62 NSCLC; 51% in the experiment on NCI-H460 lung; 51.3% with HOP-92 NSCLC. Further, the growth in the experiment on NCI-H522 lung is 19.9%; in the experiment on A549/ATCC NSCLC it was 40.9%; in the experiment with 786-0 renal it was 50%; in the experiment on DU-145 prostate, 67.2%; in the experiment with K-562 leukemia, 24.8%; in the experiment on MALME-3M melanoma, 52.1%. In addition, the growth in the experiment with MDA-MB-231 breast is 53.3%; in the experiment with RXF 393 renal, 31.3%; with SF-268 CNS, 69.6%; in the experiment with SF-295 CNS, 45.7%; with SF-539 CNS, 39.2%; in the experiment on UACC-257 melanoma, 55.3%. Further, the growth in the experiment with M14 melanoma is 21.8%.
Take `N#CCC1=NC(c2cccs2)=Nc2ccccc2S1`: the growth in the experiment with NCI-H23 lung was 94.6%; in the experiment on NCI-H226 lung it was 82.4%; in the experiment on NCI-H322M lung it was 101%; with HOP-62 NSCLC, 89.6%; in the experiment with NCI-H460 lung, 97.7%; in the experiment with NCI-H522 lung, 57.4%. Also, the growth was 96% in the experiment with A549/ATCC NSCLC; 98.6% in the experiment on 786-0 renal; 107% with COLO 205 colon; 109% in the experiment on DU-145 prostate; 86.5% with K-562 leukemia; 99% in the experiment with MALME-3M melanoma. The growth with MDA-MB-231 breast was 90.1%; with RXF 393 renal it was 105%; in the experiment with SF-268 CNS, 94%; in the experiment with SF-295 CNS, 103%; with SF-539 CNS, 101%; in the experiment on UACC-257 melanoma it was 94.4%. In addition, in the experiment on M14 melanoma, the growth was 94%.

The record behind these values is PubChem BioAssay (NCI).
